The list is not random: actives were taken first. Their share in the collection is about 4.2%.
VDR inhibitor – blocks the human vitamin D receptor. VDR-SRC2-3 peptide fluorescence polarization, 2 h. Potency, µM, for inactives: max response, negative = inhibition, hits mostly inhibitors. actives 0.93% (n = 400,000). AID 504847
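Reagent solutions, kept cold and dark, are dispensed first; compounds are then pinned in at 23 nl, plates briefly spun, and incubated 2 h at ambient temperature. Inhibition of VDR–SRC2-3 peptide binding is read by fluorescence polarization.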
Sfp inh – inhibitors of Bacillus subtilis Sfp phosphopantetheinyl transferase; Q9F4F7; Biochemical Sfp PPTase activity, qHTS; Potency, µM, inactives show largest response in the series, negative = inhibition, hits mostly inhibitors; actives 3.5% (n = 310,000); AID 1490;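 also: the enzyme is Sfp with the accession as filed and its product quenches rhodamine fluorescence; 0% = enzyme reaction without inhibitor and -100% = no enzyme wells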
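Fluorescence-quenching assay with 15 nM Sfp, 5 uM rhodamine-CoA and 12.5 uM BHQ-2-labelled ybbR peptide in pH 7.6 Hepes/MgCl2 buffer. Enzyme was pre-incubated with compound for 15 min at room temperature. Rate was taken from the 30-min fluorescence change (525/598 nm).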
12-LOX inh – blocks human arachidonate 12S-lipoxygenase. P18054. purified 12hLO, xylenol orange hydroperoxide absorbance. Potency, µM (titrated, usually from 108 µM), without a hit: at the highest dose activity change, negative = inhibition, most hits filed as inhibitors. actives 1.1% (n = 580,000). AID 1671190
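Hydroperoxide product was detected by ferrous iron/xylenol orange as the 573 to 405 nm absorbance ratio. Arachidonic acid at 40 uM (final) was turned over for 30 min at room temperature by 150 nM human 12hLO, pH 7.0 Hepes buffer, after 15 min compound preincubation.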
PLK1 PBD inh – blocks phosphopeptide binding to human PLK1 polo-box domain | AID 720504 | Potency, µM, for inactives: max response, negative = inhibition, actives largely listed as inhibitors | P53350 | Plk1 PBD binding of FITC phosphopeptide, fluorescence polarization | actives 2.8% (n = 360,000); also: series mostly up to about 57 µM; nearly all actives have a fitted effect of over 65% in size
Target sequence (P53350 whole entry, looked up, the tested form may be a part): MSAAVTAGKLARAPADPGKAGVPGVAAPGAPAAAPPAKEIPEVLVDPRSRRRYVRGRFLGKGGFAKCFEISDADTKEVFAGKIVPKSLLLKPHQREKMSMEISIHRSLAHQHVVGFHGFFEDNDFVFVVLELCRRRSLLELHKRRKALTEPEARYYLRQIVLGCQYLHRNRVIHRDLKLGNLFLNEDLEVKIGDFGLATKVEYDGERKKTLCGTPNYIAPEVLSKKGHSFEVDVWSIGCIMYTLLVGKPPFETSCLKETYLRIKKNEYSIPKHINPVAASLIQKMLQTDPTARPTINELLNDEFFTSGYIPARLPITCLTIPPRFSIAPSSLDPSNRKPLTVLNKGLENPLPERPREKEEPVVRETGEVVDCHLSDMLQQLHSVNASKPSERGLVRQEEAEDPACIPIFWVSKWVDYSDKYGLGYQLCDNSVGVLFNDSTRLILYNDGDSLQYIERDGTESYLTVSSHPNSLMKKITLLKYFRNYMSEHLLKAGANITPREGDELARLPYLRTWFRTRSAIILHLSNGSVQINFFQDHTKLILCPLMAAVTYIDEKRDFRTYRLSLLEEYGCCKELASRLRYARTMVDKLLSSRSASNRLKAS
* marks the source's active call; other numbers are inactive results; i = inactive; ? = inconclusive; / = no result shown; ! = not active in a repeat. Calls follow the shape of the dose curve; as a rule, active = well fitted curve in the direction sought with a large enough effect; inconclusive = small, poorly fitted or top-dose-only effect, or another doubt; inactive = no such curve, though single readings can be large; an effect the other way counts as inactive or inconclusive. Unless noted, % is scaled to controls: 0 for no effect and ±100 for the full control effect; potency is read from the fitted curve at half-maximal effect.

SMILES	VDR inhibitor	Sfp inh	12-LOX inh	PLK1 PBD inh
COc1cccc2sc(Nc3nnc(-c4ccccc4Cl)o3)nc12	6.2%	-0.7%	4.8%	-24.0%
COc1cccc(N2CCN(Cc3ccco3)CC2)c1	-16.7%	-27.7%	?	5.0%
Oc1cccc(/C=N/N(Cc2ccccc2)c2ccccc2)c1	4.9%	19.1%	50.1µM*	-1.3%
CC(C)Cn1c(=O)c(CCC(=O)Nc2ccc(N3CCOCC3)cc2)nc2cc(Cl)ccc21	2.1%	10.5%	?	-9.6%
Cn1c(SCc2n[nH]c(=S)n2-c2ccccc2)nnc1-c1ccccc1	-1.1%	-11.5%	-14.2%	-5.0%
CC1=CC(c2ccccc2)n2nc(NC(=O)CCC(=O)O)nc2N1 (configuration not stated)	7.0%	-25.8%	-14.6%	-14.8%
C=CCOc1ccccc1NC(=O)c1cccc(C)c1	/	/	5.9%	/
COC(=O)Cc1sc(-c2ccccn2)nc1-c1ccccc1	25.1µM*	22.4µM*	?	4.74µM*
CN(C)C[C@@H]1CN(c2ccncn2)C[C@H]1NC(=O)COc1ccc(F)cc1	/	/	62.7%	/
Nc1nc(SCC(=O)N2CCOCC2)[nH]c(=O)c1-c1ccccc1	15.5%	21.1%	1.0%	2.0%
Cc1cc(C)cc(OCC(=O)Nc2nc(-c3ccccn3)cs2)c1	-18.7%	/	-16.8%	?
COc1cccc(NC(=O)CSc2ncc(S(=O)(=O)c3ccccc3)c(=O)[nH]2)c1	-29.1%	23.9%	-4.4%	26.7µM*
CCN(CC)C1CC(=O)N(c2cccc(C)c2)C1=O (configuration not stated)	/	-17.6%	/	/
CCOC(=O)c1sc(=S)n(-c2ccc3c(c2)OCO3)c1N	?	28.2µM*	?	13.4µM*
COCc1nc(-c2ccc(OC3CN(C(=O)NCc4ccccc4)C3)cc2)no1	/	/	3.4%	/
CCN(CC)S(=O)(=O)c1csc(C(=O)Nc2ccccn2)c1	-10.3%	21.9%	0.0%	-7.3%
CCOc1ccc(/C=C/c2nc(C#N)c(N(C)Cc3ccccc3)o2)cc1	/	/	-25.6%	/
Cc1ccc(N2C(=O)C3C4C=CC(CNC(=S)N5CCN(c6ccccc6)CC5)(O4)C3C2=O)cc1 (configuration not stated)	-20.0%	12.6µM*	-3.3%	-18.8%
O=C(NCCN1CCOCC1)c1ccc(/C=C2\Sc3ccccc3N(Cc3ccccc3F)C2=O)cc1	3.6%	-18.6%	?	-4.0%
COC(=O)C1=C(C)N=C2SC=C(CC(=O)Nc3ccc(C)c(C)c3)N2C1c1ccccc1 (configuration not stated)	/	/	44.5%	/
CC(CNCC1CCCO1)COc1cccc2ccccc12 (configuration not stated)	3.7%	-16.0%	?	1.1%
CCCS(=O)(=O)N1CCN(C2Cc3ccccc3C2)CC1	-18.3%	89.1µM*	-17.3%	-10.4%
Cc1[nH]c2ccccc2c1C(=O)CSc1nc2cc(S(=O)(=O)N3CCCCC3)ccc2o1	-7.9%	10.4%	7.4%	-15.4%
CCCCN(Cc1ccccc1)c1ccc(NS(=O)(=O)c2ccc(F)cc2)cc1C(=O)O	/	/	3.98µM*	/
O=C(O)C(=O)/C(=C\c1ccc([N+](=O)[O-])cc1)c1ccc2ccccc2n1	6.9%	44.7µM*	?	-20.0%
SMILES	VDR inhibitor	Sfp inh	12-LOX inh	PLK1 PBD inh
CN1C(=O)NC(c2ccc(O)cc2)C2=C1CN(c1ccccc1)C2=O (configuration not stated)	?	7.4%	1.7%	23.8µM*
CCCn1nc(-c2ccccc2)c2nc3ccccc3nc21	2.7%	19.0%	0.0%	16.8µM*
CCOC(=O)N1CCN(C(=O)CCCn2c(=S)[nH]c3ccsc3c2=O)CC1	12.0%	56.2µM*	-8.5%	-19.8%
O=[N+]([O-])c1ccc(C2NS(=O)(=O)N=C3CCCCCN32)cc1 (configuration not stated)	?	50.1µM*	13.0%	-3.5%
O=C1NCC(c2ccccc2)C1C(=O)N/N=C\c1ccc(-c2cccc(Cl)c2Cl)o1 (configuration not stated)	1.1%	-28.9%	6.3%	-4.5%
CC(C)OCCCn1c(-c2ccc(Br)cc2)c[nH]c1=S	-8.8%	?	44.7µM*	-20.5%
COc1ccc(/C=C(/C(=O)c2ccc(Cl)cc2Cl)n2cncn2)cc1	56.2µM*	3.8%	?	-21.8%
CCCN(C(=O)C1CC(=O)N(c2ccccc2C(C)CC)C1)C1CCS(=O)(=O)C1 (configuration not stated)	-10.6%	/	0.0%	1.8%
Clc1ccc(OCc2nn3c(-c4ccco4)nnc3s2)c(Cl)c1	-4.2%	17.8µM*	?	-23.7%
CCOC(=O)c1sc(=S)n(-c2ccc(F)c(F)c2)c1N	89.1µM*	22.4µM*	-13.7%	23.8µM*
CCOc1cc(/C=C/C(=O)O)ccc1OCCOc1ccccc1	-10.3%	15.9%	-1.5%	-11.5%
Oc1cc(CNC2CCCCC2)c(O)cc1CNC1CCCCC1	-14.8%	/	?	5.32µM*
C/C=C\C(=O)Nc1cccc(C2=NOC3(C2)C[C@@H](C(N)=O)N(C(=O)C2(C)CC2)C3)c1 (some centres not stated)	-3.8%	12.5%	0.2%	2.1%
COc1ccc(CNC(=O)c2nn(C)c3c2CS(=O)(=O)c2ccccc2-3)cc1	79.4µM*!	14.3%	-15.5%	1.8%
COc1ccc(Nc2ccc(OC)cc2)cc1	-16.8%	2.82µM*	?	-12.0%
COc1ccc([C@]23Cc4cc(OC)c(OC)cc4C(O2)C2=C(CC4(CCCCC4)OC2=O)O3)cc1	/	0.8%	/	/
COc1ccccc1/C=C/C(=O)c1ccc(C)cc1OC	/	/	2.0%	/
COc1ccc(OC)c(S(=O)(=O)N(C(C)=O)c2ccc3oc(=O)sc3c2)c1	-14.6%	44.7µM*	?	2.4%
FC(F)(F)c1ccccc1/C=N/Nc1ccccn1	-0.1%	79.4µM*	1.1%	-1.9%
CC(=O)N(c1ccc2oc(=O)sc2c1)S(=O)(=O)c1ccccc1	-26.7%	8.91µM*	?	29.9µM*
CC1=CC2=NC(=O)CC(C)(C(=O)N(CC(=O)NC3CCCC3)c3cc(C)cc(C)c3)N2C=C1 (configuration not stated)	?	1.7%	0.0%	26.7µM*
COc1cccc(/C=C/C(=O)c2cc(C)ccc2C)c1OC	/	/	-13.8%	/
CC(C)c1ccc(CN2C(=O)C(n3ccc4ccccc43)c3cc(Cl)ccc32)cc1 (configuration not stated)	/	/	10µM*	/
CSc1cccc(NC(=O)c2nnn(CC(=O)Nc3cc(C)cc(C)c3)c2N)c1	?	13.2%	-9.6%	13.4µM*
FC(F)(F)c1ccc(-c2nc(=S)[nH][nH]2)cc1	?	56.2µM*	0.0%	-25.4%
SMILES	VDR inhibitor	Sfp inh	12-LOX inh	PLK1 PBD inh
Cc1cc(NS(=O)(=O)c2ccc(NC(NC(=O)C(C(F)(F)F)C(F)(F)F)(C(F)(F)F)C(F)(F)F)cc2)no1	?	11.7%	/	5.97µM*
COc1cc(-c2csc(NC3CC3)n2)ccc1OC(F)F	/	/	25.1µM*	/
O=C(Nc1ccc(O)c(-c2nc3ccccc3o2)c1)C1(c2ccccc2)CCCC1	-0.6%	14.1%	25.0%	-8.9%
CCOC(=O)c1sc(=S)n(C)c1N	8.6%	-22.8%	-0.8%	-1.8%
COc1ccc(-n2cnc3ccccc32)cc1	-9.4%	2.9%	-13.6%	-7.2%
O=C(CCCN1CCN(c2ccccc2)CC1)c1ccc(F)cc1	/	/	0.9%	2.1%
